Experimental findings from PubChem BioAssay are described below.

Values without a mark were called inactive.

This assay in a line: basal 3T3-L1 adipocyte mitochondrial potential changes, profiling panel, cell-based, JC-1 fluorescence, 3T3-L1 adipocytes, 24 h, 100 nL compound (AID 1168). Further: test concentration not given here. The note with it: JC-1 mitochondrial fluorescence, higher = more signal, called active from +8 up or from −8 down.
Consider `O=C1C2C=CC(C(O)Cc3ccccc3)N(n3cnnc3)C2C(=O)N1Cc1ccccc1` (centres undefined), for which the z-score was -0.533.
The figure for `Cc1ccc(S[C@]2(C(=O)NCCCN(C)C)CC(=O)N(Cc3ccccc3C(F)(F)F)[C@@H]2c2ccc(CO)cc2)cc1` is 0.0218; for `COc1cc(C(O)C2C=CC3C(=O)NC(=O)C3N2Nc2ccccn2)cc(OC)c1OC` (centres undefined) it is -0.524; for `C=CCNC(=O)[C@H]1[C@@H]2C(=O)O[C@@H](c3ccccc3)[C@@H](c3ccccc3)N2[C@@H](c2ccccc2OCCO)[C@]12C(=O)Nc1ccc(C#CCC(C(=O)OC)C(=O)OC)cc12` it is 2.62.
For the compound `COCCOC(=O)N1C(=O)[C@@]2(c3cc(C#CCNC(N)=O)ccc31)[C@H](C(=O)N1CCN(c3ncccn3)CC1)[C@H]1C(=O)O[C@H](c3ccccc3)[C@H](c3ccccc3)N1[C@@H]2c1ccc(OCCO)cc1`, the z-score was 1.6.
In the case of `CCOC(=O)C[C@H]1[C@H](OC(=O)c2ccc(C(=O)c3ccccc3)cc2)[C@@H](NC(=O)c2ccc3ccccc3c2)c2cc(OCCCO)ccc2N1C(=O)Cc1ccc(OC)cc1` it was -0.808.
The figure for `C[C@H]1NC(=O)[C@@]23C(=O)N[C@@H](Cc4ccccc4)C2[C@H](C)[C@@]2(C)O[C@H]2C3/C=C/C/C=C\CNC(=O)[C@@H]2CCCN2C1=O` (some centres undefined) is 0.0802; for `C=C(CCCC)/C(=C/C[C@@H](OC(=O)c1ccncc1)c1ccc(OCCO)cc1)c1cc(C(=O)OC)ccc1OC` it is -0.451.
Consider `CN1C(=O)C2C=CC(C(O)c3ccc([N+](=O)[O-])cc3)N(N3CCCCC3)C2C1=O` (centres undefined), for which the z-score was -0.927.
